Assay results from PubChem BioAssay AID2533 (National Center for Advancing Translational Sciences (NCATS), 2010).
Values joined by “and” are separate entries in the source; they are usually repeats but may differ in a detail not shown here. Equal entries are not always repeated. Results filed as inconclusive are left out. Where a structure was tested more than once in an assay, its records may differ in their call. Active and inactive are the calls of the source. The call rests on the fitted dose curve; in most records, active means well fitted activation curve with a large enough effect; inconclusive means small, poorly fitted or top-dose-only effect; inactive means flat fitted curve, though single readings scatter.

Molecular target: Pyruvate kinase PKM (Homo sapiens) (UniProt P14618)
Sequence (P14618 whole entry, looked up, canonical isoform): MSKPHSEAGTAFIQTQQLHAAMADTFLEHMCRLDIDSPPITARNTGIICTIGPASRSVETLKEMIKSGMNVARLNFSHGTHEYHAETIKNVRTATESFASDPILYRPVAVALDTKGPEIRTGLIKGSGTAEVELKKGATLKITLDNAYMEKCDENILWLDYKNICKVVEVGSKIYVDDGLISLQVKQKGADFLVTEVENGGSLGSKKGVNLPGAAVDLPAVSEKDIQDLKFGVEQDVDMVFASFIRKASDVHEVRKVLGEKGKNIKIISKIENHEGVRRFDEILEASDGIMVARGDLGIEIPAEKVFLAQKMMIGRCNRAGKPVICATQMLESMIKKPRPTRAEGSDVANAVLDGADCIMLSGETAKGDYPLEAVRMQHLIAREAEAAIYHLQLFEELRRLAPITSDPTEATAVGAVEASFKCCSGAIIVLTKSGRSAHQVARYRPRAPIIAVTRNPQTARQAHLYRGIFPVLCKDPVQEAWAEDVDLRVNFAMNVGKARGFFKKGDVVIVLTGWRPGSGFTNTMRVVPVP
Assay: Confirmation Concentration-Response Assay for Activators of Human Muscle isoform 2 Pyruvate Kinase: for Probe SAR; further: nearly all actives have a fitted effect of over 60% in size
Settings: purified PKM2, ATP generation, Kinase-Glo luminescence; series mostly up to 57.5 µM
Text: NIH Chemical Genomics Center [NCGC]
Matthew G. Vander Heiden, M.D., Ph.D. [Harvard Medical School, 77 Avenue Louis Pasteur, Boston, MA 02115]
Human pyruvate kinase muscle 2 (hPK-M2) enzyme was supplied as a highly purified (>95% pure) preparation from Harvard Medical School and assayed for its ability to generate ATP from ADP using phosphoenolpyruvate (PEP) as a substrate. ATP generation was detected in a coupled reaction by luciferase-mediated luminescence, an ATP-dependent process. […] The enzyme was assayed at an intermediate level of activity to screen for both inhibitors and activators.
NCGC Assay Protocol Summary:
Three uL of substrate mix (at r.t.) in assay buffer (50 mM Imidazole pH7.2, 50 mM KCl, 7 mM MgCl2, 0.01% Tween 20, 0.05% BSA) was dispensed into white solid bottom 1,536 well microtiter plates so that the final concentrations of substrates in the assay were 0.1 mM ADP and 0.5 mM PEP. 23 nL of compound were delivered by a pin tool and 1 uL of enzyme mix (final concentration of 0.1 nM) in assay buffer (4 degree Celsius) was added. Plates were incubated at room temperature for 1 hour. Two uL of detection mix (Kinase-Glo, Promega; at 4 degree Celsius protected from light) was added and luminescence read by a ViewLux (Perkin Elmer) at 1 second exposure/plate. Data were normalized to the uninhibited (column 3) and AC100 inhibition (no enzyme in column 2). To monitor activation, the first column contained a titration of the activator, NCGC00031955-03 (16-point 1:2 dilutions in duplicate starting at 57 uM) and the first 16 rows of column 4 contained 57 uM of NCGC00031955-03.
Potency means the concentration at half of the fitted maximal effect.

Potency, inactive and 231 nM (active):
Cc1cc2c(s1)c1cnn(Cc3ccccc3F)c(=O)c1n2C

Potency, active:
Cc1ccc(NS(=O)(=O)c2ccc(F)cc2)cc1C 25.9 µM
COc1cc(F)c(S(=O)(=O)N2CCN(S(=O)(=O)c3cccc(N)c3)CC2)c(F)c1 0.0231 µM
Cc1cccc(NS(=O)(=O)c2ccc3c(c2)CCC(=O)N3)c1 1.83 µM
Cc1ccc(NS(=O)(=O)c2ccc3c(c2)CCC(=O)N3)cc1 5.8 µM
Cc1ccc(NS(=O)(=O)c2ccc3c(c2)CCC(=O)N3)cc1Cl 0.326 µM
COc1cc(F)c(S(=O)(=O)N2CCCN(S(=O)(=O)c3cccc(N)c3)CC2)c(F)c1 1.16 µM and 1.46 µM
Cc1ccc(NS(=O)(=O)c2ccc3ccccc3c2)cc1C 41.1 µM
O=C1CCc2cc(S(=O)(=O)Nc3cccc(Cl)c3)ccc2N1 0.41 µM
CNc1cccc(S(=O)(=O)N2CCCN(S(=O)(=O)c3ccc4c(c3)OCCO4)CC2)c1 0.103 µM
Cc1ccc(NS(=O)(=O)c2cc3c(cc2F)NC(=O)CC3)cc1C 0.73 µM
COc1cccc(NS(=O)(=O)c2ccc3c(c2)CCC(=O)N3)c1 5.17 µM
Cc1cc(NS(=O)(=O)c2ccc3c(c2)CCC(=O)N3)ccc1Cl 0.517 µM
O=C1CCc2cc(S(=O)(=O)Nc3ccc4c(c3)OCCO4)ccc2N1 20.6 µM
Cc1ccc(NS(=O)(=O)c2cc3c(cc2-c2ccco2)NC(=O)CO3)cc1C 9.19 µM
CCNc1cccc(S(=O)(=O)N2CCCN(S(=O)(=O)c3ccc4c(c3)OCCO4)CC2)c1 0.206 µM
Cc1ccc(NS(=O)(=O)c2ccc3c(c2)n(C)c(=O)n3C)cc1C 1.46 µM

Potency, inactive:
Cc1ccc(C)c(NC2=NS(=O)(=O)c3ccccc32)c1
Cc1ccc(NS(=O)(=O)c2ccc(N3CCCC3=O)cc2)cc1C
Cc1ccc(NC(=O)c2ccc3c(c2)CCC(=O)N3)cc1C
Cc1ccc(-c2nc3ccccn3c2Nc2ccccc2C)o1
Cc1ccc(-c2nc3ccc(Cl)cn3c2Nc2ccccc2)o1
O=C1c2ccccc2C(=O)N1c1cncc2ccccc12
N#Cc1ccc(OC2=NS(=O)(=O)c3ccccc32)cc1
Cc1ccccc1Nc1c(-c2ccc(Cl)s2)nc2ccccn12
COc1cc(N2C(=O)c3ccccc3C2=O)c2ncccc2c1
O=S1(=O)N=C(Oc2ccccc2C(F)(F)F)c2ccccc21
O=S1(=O)N=C(Oc2ccc(C(F)(F)F)cc2)c2ccccc21
O=C1c2ccccc2C(=O)N1c1cc(=O)c2ccccc2[nH]1
COc1ccc(N2C(=O)c3ccccc3C2=O)cc1
O=C1CCc2cc(S(=O)(=O)Nc3ccc(-c4ccccc4)cc3)ccc2N1
Cc1ccc(-c2nc3ccccn3c2Nc2ccc(F)cc2)o1
O=S1(=O)N=C(Oc2ccc(Cl)cc2)c2ccccc21
O=S1(=O)N=C(Oc2cccc(Br)c2)c2ccccc21
COC(=O)c1ccccc1S(=O)(=O)Nc1cc(=O)c2ccccc2[nH]1
Cc1ccc2nc(-c3ccc(C)o3)c(Nc3ccc(Cl)cc3)n2c1
O=C1c2ccccc2C(=O)N1c1ccccc1O
COc1ccc(NS(=O)(=O)c2ccccc2)cc1NS(=O)(=O)c1ccccc1
O=S1(=O)N=C(Oc2ccc(Br)cc2)c2ccccc21
COc1ccc(-c2sc(N)nc2-c2ccccc2)cc1
